Compound activity deposited in PubChem by National Center for Advancing Translational Sciences (NCATS).
Most compounds without a hit are left out; they make up all but 4.3% or so of the library.
Giardia kill: kills Giardia lamblia; activity change, % at 7.66 µM, hits read low; Giardia lamblia trophozoite viability; AID 540267; 0.15% of 340,000 active; in the data active = activity change below about -80%; inconclusive = between about -30% and that limit;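 also: parasites exposed to compound for two days anaerobically before the ATP read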
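Giardia lamblia trophozoites (100 cells/well) were incubated with compounds for 48 h at 37 deg C under anaerobic conditions. Viability was read as ATP content by one-step luminescence after 15-30 min at room temperature.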
MCF10A rerep: inducers of DNA re-replication in MCF 10A breast cells. 2.9% of 350,000 active. MCF 10A DNA re-replication, Hoechst nuclear intensity, 48 h. Potency, µM (highest dose often 46.1 µM), usual class: activators; also: nearly all actives have a fitted effect of over 50% in size
SW480 rerep: induces DNA re-replication in SW480 colon adenocarcinoma cells; SW480 DNA re-replication, Hoechst DNA content imaging, 48 h; Potency, µM (series often up to 46.1 µM), most hits filed as activators; 1.8% of 340,000 active; AID 624297; also: nearly all actives have a fitted effect of over 55% in size
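Readout is total intensity of Hoechst-stained nuclei, excited at 405 nm and collected at 500-530 nm. Compound treatment lasted 48 hr at 37 C in 5% CO2 before staining.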
uPA surface inh: inhibitors of cell surface uPA generation. cell surface uPA generation assay, qHTS. Potency, µM (series often up to 38.3 µM), hits mostly inhibitors. 0.31% of 330,000 active. AID 540303; active = well fitted inhibition curve with a large enough effect; inconclusive = small, poorly fitted or top-dose-only effect; inactive = no such curve, though single readings can be large or run the other way; tested in mouse RAW 264.7 cells; also: nearly all actives have a fitted effect of over 55% in size
Large screens that a line does not name were inactive; ! = not active in a repeat. Unless noted, calls follow the shape of the dose curve; as a rule, active = well fitted activation curve with a large enough effect; inconclusive = small, poorly fitted or top-dose-only effect; inactive = no such curve, though single readings can be large or run the other way.

CCCCCn1c(=O)c(C(=O)Nc2ccccc2Cl)c(O)c2ccccc21	none
COc1ccc(/C=C/C=C2C(=O)NC(=S)NC2=O)cc1	MCF10A rerep 5.8µM, SW480 rerep 16.4µM
CCCCCCC(=O)O[C@H]1CC[C@H]2[C@@H]3CCC4CC(=O)C=C(C)[C@]4(C)[C@H]3CC[C@]12C (some centres not stated)	SW480 rerep inconclusive (no result: Giardia kill, uPA surface inh)
C=CCn1c(=O)c(C=Nc2cccc([N+](=O)[O-])c2)c(O)n(CCCC)c1=O	none
COc1ccc(-c2ccc([C@H]3[C@@H]4C=CCC[C@@]4(C)C(=O)N3Cc3ccccc3)c(F)c2)cc1OC	Giardia kill inconclusive, MCF10A rerep inconclusive, uPA surface inh inconclusive
CN1CCN(c2ncnc3nc[nH]c23)CC1	MCF10A rerep 0.259µM
Cc1ccccc1OCCC(=O)Nc1ccc(S(=O)(=O)N(C)C2CCN(C)CC2)cc1	MCF10A rerep inconclusive, SW480 rerep inconclusive, uPA surface inh inconclusive
C/C(=N\NC(=O)c1cc(-c2cccnc2)nc2ccccc12)c1ccc(O)cc1O	MCF10A rerep inconclusive, SW480 rerep inconclusive, uPA surface inh 11.2µM
Cc1cccc(-n2ncc3c(NCCCO)ncnc32)c1	uPA surface inh 1.78µM
CO[C@@H](COC(N)=O)C1=C(N2CC2)C(=O)C(C)=C(N2CC2)C1=O	MCF10A rerep 4.73µM, SW480 rerep inconclusive (no result: Giardia kill, uPA surface inh)
CC(C)OCCCNC(=O)c1c(N)n(CC2CCCO2)c2nc3ccccc3nc12 (configuration not stated)	none
C=CCn1c(=O)c(C=Nc2c(OC)cccc2[N+](=O)[O-])c(O)n(CCCC)c1=O	MCF10A rerep 7.31µM, SW480 rerep inconclusive
COc1ccc(CCNC(=O)c2c(N)n(CCN3CCOCC3)c3nc4ccccc4nc23)cc1OC	none
C/C(=N\NP(=S)(c1ccccc1)c1ccccc1)c1ccc(O)cc1O	none
O=C(NN=Cc1ccc(N(CCCl)CCCl)cc1)c1cc(=O)[nH]c(=O)[nH]1	MCF10A rerep inconclusive, SW480 rerep 7.31µM
COc1ccc(/C=N/Nc2cc(N3CCCC3)nc(N3CCCC3)n2)cc1	MCF10A rerep 18.4µM, SW480 rerep 9.2µM
C=CC[C@@H](CC(=O)N(CCO)Cc1ccccc1)C(=O)NC[C@@H](OC(=O)[C@@H](CC=C)CC(=O)OC(C)(C)C)c1ccccc1	none
C[C@H](NC(C)(C)C)C(=O)c1cccc(Cl)c1	none (no result: Giardia kill, uPA surface inh)
CCCCCCn1c(N)c(C(=O)NCCN2CCOCC2)c2nc3ccccc3nc21	MCF10A rerep 0.82µM, SW480 rerep 20.6µM
C=CC[C@]1(O)CCC2C3CCC4=CCCCC4C3CCC21C (some centres not stated)	MCF10A rerep 18.8µM (no result: Giardia kill, uPA surface inh)
NC(Cc1ccc(Oc2cc(I)c(O)c(I)c2)c(I)c1)C(=O)O (configuration not stated)	none (no result: Giardia kill, uPA surface inh)
COc1cc(NS(=O)(=O)c2ccc3c(c2)oc(=O)n3C)cc(OC)c1OC	Giardia kill inconclusive, MCF10A rerep inconclusive, SW480 rerep 20.6µM, uPA surface inh inconclusive
CC(C)=CCC/C(C)=C/CNC(=O)C[C@H]1C[C@H](C(=O)N(C(C)C)C(C)C)[C@@]2(C)c3[nH]c4cc(-c5ccco5)ccc4c3CCN2C1=O	MCF10A rerep inconclusive, uPA surface inh inconclusive
C=CCC[C@@H](Cc1ccc(F)cc1)C(=O)OC[C@@H](Cc1c[nH]c2ccccc12)NC(=O)[C@H](CC=C)CC(=O)N(CCO)Cc1ccccc1	MCF10A rerep 23.1µM, SW480 rerep inconclusive, uPA surface inh inconclusive
CC(C)c1ccc(/C=C2\SC(=S)N(CCC(=O)N3CCCCC3CCO)C2=O)cc1 (configuration not stated)	uPA surface inh inconclusive
Cc1cccc(N2CCN(C(=O)c3ccc(CNc4c(N5CCC(C)CC5)c(=O)c4=O)cc3)CC2)c1C	none
C=CCn1c(O)c(C(C)=Nc2ccc(N(CC)CC)cc2)c(=O)[nH]c1=O	MCF10A rerep inconclusive, SW480 rerep 14.6µM (no result: uPA surface inh)
COc1ccccc1-n1c(-c2ccoc2)nc2ccccc2c1=O	none
Cc1cccc(-c2noc(CN(C(=O)C(c3ccccc3)c3ccccc3)C(C)C)n2)c1	uPA surface inh inconclusive
C=CC[C@@H](CC(=O)N(CCO)Cc1ccccc1)C(=O)N[C@@H](COC(=O)[C@@H](CC=C)Cc1ccc(F)cc1)Cc1c[nH]c2ccccc12	MCF10A rerep inconclusive
C=CCN(C1=NCCN1)c1c(Cl)cccc1Cl	none (no result: Giardia kill, uPA surface inh)
O=C(NN=Cc1ccc(N(CCCl)CCCl)cc1)C(=O)c1c[nH]c2ccccc12	MCF10A rerep 16.4µM, SW480 rerep inconclusive
COc1ccc(Cn2c(O)c(/C=N/NC(=O)c3ccccc3O)c(=O)[nH]c2=O)cc1	MCF10A rerep 4.61µM
COc1ccc(C=C2C(=O)NC(=S)NC2=O)cc1OC	none
CCCNC(=O)c1c(N)n(CC2CCCO2)c2nc3ccccc3nc12 (configuration not stated)	MCF10A rerep 18.4µM, SW480 rerep 16.4µM
CCN(CC)c1ccc(N=Cc2c(O)n(Cc3ccccc3)c(=O)[nH]c2=O)cc1	MCF10A rerep inconclusive, SW480 rerep 0.517µM!
COc1ccc([C@H]2CC(=O)C=C(/C=C/Cc3ccccc3)C2)cc1	MCF10A rerep inconclusive, uPA surface inh inconclusive
O=C1N=NC2=C1c1c3ccccc3c(O)n1CC2	none
O=c1c2ccccc2c(C=Nc2ccc(O)cc2)c(O)n1Cc1ccccc1	MCF10A rerep inconclusive, SW480 rerep 20.6µM
CCCCCn1c(N)c(C(=O)NCCN2CCOCC2)c2nc3ccccc3nc21	MCF10A rerep inconclusive, SW480 rerep 2.91µM
C=CCC[C@H](Cc1ccc(F)cc1)C(=O)OC[C@@H](Cc1c[nH]c2ccccc12)NC(=O)[C@H](CC=C)CC(=O)N(CCO)Cc1ccccc1	MCF10A rerep 18.4µM, SW480 rerep inconclusive, uPA surface inh inconclusive
CCN(CC)c1ccc(N=Cc2c(O)n(-c3ccccc3)c(=O)[nH]c2=O)cc1	none
CCCCCn1c(=O)c(C(=O)NCCc2ccccc2)c(O)c2ccccc21	MCF10A rerep 23.1µM
COc1cc(-c2cccc([C@H]3[C@@H]4C=CC[C@@H](C)[C@@H]4C(=O)N3Cc3ccccc3)c2)cc(OC)c1OC	MCF10A rerep 7.31µM, uPA surface inh inconclusive
C=CCN=C=S	none (no result: Giardia kill, uPA surface inh)
COc1ccc(-c2ccoc2)cc1[C@H]1[C@H]2C=CC[C@@H](C)[C@@H]2C(=O)N1Cc1ccccc1	MCF10A rerep 18.4µM, uPA surface inh inconclusive
C[CH2][Hg][S]c1ccccc1C(=O)O	Giardia kill inconclusive, MCF10A rerep 0.92µM, SW480 rerep 5.96µM, uPA surface inh inconclusive
CCC1(O)CCC2C3CCC4=CC(=O)CCC4C3CCC21CC (configuration not stated)	none
